Reference: PubChem BioAssay (NCATS)
Values joined by “and” are separate entries in the source; they are usually repeats but may differ in a detail not shown here. Equal values may be shown once. Results filed as inconclusive are left out. Active and inactive are the calls of the source. Unless noted, calls come from the whole dose curve; as a rule, active = well fitted curve in the direction sought with a large enough effect; inconclusive = small, poorly fitted or top-dose-only effect, or another doubt; inactive = no such curve, though single readings can be large; an effect the other way counts as inactive or inconclusive.

What was measured:
[1] = target: Voltage-gated inwardly rectifying potassium channel KCNH2 (Homo sapiens) (UniProt Q12809); assay: qHTS Assay for Small Molecule Inhibitors of the Human hERG Channel Activity (AID 588834);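 note: lower thallium flux fluorescence means stronger hERG block; nearly all actives have a fitted effect of over 50% in size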; note: potency is the fitted concentration of half-maximal effect
Chain of Voltage-gated inwardly rectifying potassium channel KCNH2 (Homo sapiens) (Q12809 whole entry, looked up): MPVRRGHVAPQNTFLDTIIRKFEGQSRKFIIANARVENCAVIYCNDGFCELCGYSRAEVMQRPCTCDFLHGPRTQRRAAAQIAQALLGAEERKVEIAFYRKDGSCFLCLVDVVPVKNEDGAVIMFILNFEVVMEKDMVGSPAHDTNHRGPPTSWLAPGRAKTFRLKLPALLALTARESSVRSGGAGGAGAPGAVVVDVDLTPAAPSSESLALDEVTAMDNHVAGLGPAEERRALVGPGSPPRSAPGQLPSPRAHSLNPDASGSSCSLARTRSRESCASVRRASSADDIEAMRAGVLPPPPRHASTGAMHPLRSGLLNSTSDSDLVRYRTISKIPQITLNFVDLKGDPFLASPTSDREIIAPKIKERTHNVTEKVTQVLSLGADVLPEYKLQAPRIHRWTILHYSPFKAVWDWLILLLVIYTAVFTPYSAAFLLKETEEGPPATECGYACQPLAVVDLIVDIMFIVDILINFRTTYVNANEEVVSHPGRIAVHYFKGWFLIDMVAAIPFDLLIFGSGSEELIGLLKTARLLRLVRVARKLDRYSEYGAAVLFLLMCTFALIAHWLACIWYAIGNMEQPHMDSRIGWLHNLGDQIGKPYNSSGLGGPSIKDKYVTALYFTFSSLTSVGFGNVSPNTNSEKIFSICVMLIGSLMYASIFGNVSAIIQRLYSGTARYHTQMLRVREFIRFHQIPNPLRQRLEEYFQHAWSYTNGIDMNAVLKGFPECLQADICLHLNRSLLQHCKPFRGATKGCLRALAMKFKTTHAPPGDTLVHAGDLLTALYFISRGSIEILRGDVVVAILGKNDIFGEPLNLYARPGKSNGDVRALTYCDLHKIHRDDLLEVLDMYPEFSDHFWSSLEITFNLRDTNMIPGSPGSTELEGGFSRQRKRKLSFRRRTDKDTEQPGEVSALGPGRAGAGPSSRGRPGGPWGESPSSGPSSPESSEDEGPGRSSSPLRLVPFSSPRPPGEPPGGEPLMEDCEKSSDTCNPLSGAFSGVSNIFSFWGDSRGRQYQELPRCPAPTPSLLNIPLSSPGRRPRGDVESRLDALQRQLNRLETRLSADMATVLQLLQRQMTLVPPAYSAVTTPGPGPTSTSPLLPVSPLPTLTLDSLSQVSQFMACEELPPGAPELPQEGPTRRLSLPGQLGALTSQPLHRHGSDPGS
Method in brief: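 Concentration-response qHTS measuring drop in thallium-sensitive dye signal. U2OS cells carrying BacMam hERG; compound exposure ~10 min, then stimulation buffer and 2 min read at 1 sec intervals.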

[2] = target: Luciferin 4-monooxygenase (Photinus pyralis) (UniProt P08659); assay: Biochemical firefly luciferase enzyme assay for NPC (AID 624030); note: nearly all actives have a fitted effect of over 70% in size; note: potency is the fitted concentration of half-maximal effect
Chain of Luciferin 4-monooxygenase (Photinus pyralis) (P08659 whole entry, looked up): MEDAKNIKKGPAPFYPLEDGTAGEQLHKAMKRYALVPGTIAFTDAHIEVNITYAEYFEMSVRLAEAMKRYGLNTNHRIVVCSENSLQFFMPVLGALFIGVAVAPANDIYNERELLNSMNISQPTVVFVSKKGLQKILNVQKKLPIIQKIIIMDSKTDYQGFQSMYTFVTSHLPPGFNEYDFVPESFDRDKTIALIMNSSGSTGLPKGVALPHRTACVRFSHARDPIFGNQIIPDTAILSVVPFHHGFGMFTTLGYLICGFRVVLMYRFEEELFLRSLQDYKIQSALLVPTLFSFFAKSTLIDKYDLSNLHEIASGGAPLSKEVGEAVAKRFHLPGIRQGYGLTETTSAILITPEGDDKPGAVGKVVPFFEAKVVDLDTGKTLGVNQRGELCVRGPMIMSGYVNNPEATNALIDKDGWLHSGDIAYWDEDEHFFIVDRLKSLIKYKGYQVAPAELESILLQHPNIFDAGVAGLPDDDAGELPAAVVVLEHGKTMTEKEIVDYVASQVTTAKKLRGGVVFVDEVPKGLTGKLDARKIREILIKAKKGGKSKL
Method in brief: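 Counter-screen for direct inhibition of the luciferase enzyme by approved-drug library compounds, run at 10 nM enzyme in 50 mM Tris acetate (final). Luminescence was read within 5 min of enzyme-buffer addition and normalized to PTC124 versus DMSO (0%).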

[3] = S16 Schwann cell viability assay (CellTiter-Glo assay) (AID 624031); note: nearly all actives have a fitted effect of over 70% in size; note: potency is the fitted concentration of half-maximal effect
Method in brief: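 Native S16 rat Schwann cells, 500-750 cells/well in DMEM with 10% FBS, dosed with compound after overnight culture and incubated 24h at 37 degree Celsius/5% CO2. Viability by CellTiter-Glo luminescence; % activity normalized to no-cell wells and DMSO-treated cells.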

[4] = S16 Schwann cell PMP22 intronic element firefly luciferase assay (AID 624032); note: nearly all actives have a fitted effect of over 30% in size; note: potency is the fitted concentration of half-maximal effect
Method in brief: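 Rat S16 Schwann cells stably carrying a PMP22 intronic element-driven Fluc reporter were seeded overnight, then exposed to compounds for 24 h at 37 °C. Luminescence was normalized to PTC124 (positive control) and DMSO (0% activity).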

[5] = S16 Schwann cell PMP22 intronic element beta-lactamase assay (AID 624044; calls by dose curve; note: nearly all actives have a fitted effect of over 15% in size)
Method in brief: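 Rat S16 Schwann cells with beta-Lac driven by a PMP22 intronic element, compound-treated 24 h at 37 °C. LiveBLAzer FRET B/G read: 460 nm normalized to potassium clavulanate vs DMSO; 535 nm FRET as viability; concentration-effect curves classified.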

[6] = target: Glutaminase kidney isoform, mitochondrial (Homo sapiens) (UniProt O94925); assay: qHTS for Inhibitors of Glutaminase (GLS): LOPAC Validation (AID 624146); note: nearly all actives have a fitted effect of over 60% in size; note: potency is the fitted concentration of half-maximal effect
Chain of Glutaminase kidney isoform, mitochondrial (Homo sapiens) (O94925 whole entry, looked up, canonical isoform): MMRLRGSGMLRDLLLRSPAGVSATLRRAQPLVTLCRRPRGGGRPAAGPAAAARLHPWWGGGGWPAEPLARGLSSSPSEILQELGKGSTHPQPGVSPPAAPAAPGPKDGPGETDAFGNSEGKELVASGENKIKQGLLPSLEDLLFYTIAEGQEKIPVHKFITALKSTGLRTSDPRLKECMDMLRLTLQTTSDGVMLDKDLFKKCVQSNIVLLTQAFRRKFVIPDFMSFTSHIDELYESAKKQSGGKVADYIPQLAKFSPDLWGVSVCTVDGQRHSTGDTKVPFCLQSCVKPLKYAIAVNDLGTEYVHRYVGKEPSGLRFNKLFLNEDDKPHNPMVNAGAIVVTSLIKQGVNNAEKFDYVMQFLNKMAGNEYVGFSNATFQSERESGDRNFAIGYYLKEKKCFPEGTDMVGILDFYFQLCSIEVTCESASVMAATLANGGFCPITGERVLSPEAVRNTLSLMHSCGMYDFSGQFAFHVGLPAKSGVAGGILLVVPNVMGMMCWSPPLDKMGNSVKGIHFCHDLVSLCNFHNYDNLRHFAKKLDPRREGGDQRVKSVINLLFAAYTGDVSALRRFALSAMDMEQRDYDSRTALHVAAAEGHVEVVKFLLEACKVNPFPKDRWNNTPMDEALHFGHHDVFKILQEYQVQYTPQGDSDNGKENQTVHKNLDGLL
Method in brief: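 Compounds were pin-transferred onto hKGA, after which L-glutamine (1 mM solution) and a detection mix of glutamate oxidase, HRP and Amplex Red were added. Initial and 30 min RT fluorescence reads were collected.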

[7] = qHTS of Trypanosoma Brucei Inhibitors: LOPAC Validation (AID 624147)
Method in brief: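 Luminescent Kinase-Glo Plus end-point after 45 min room-temperature reaction of T. brucei pyruvate kinase started with 130 uM ADP (final). Buffer TEA 50 mM pH 7.2 with KCl, MgCl2, BSA, Tween-20; titration-based qHTS with fitted concentration-effect curves.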

[8] = target: Glucagon-like peptide 1 receptor (Homo sapiens) (UniProt P43220); assay: qHTS of GLP-1 Receptor Agonists: LOPAC Validation (AID 624148);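 note: higher luminescence signal means agonism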
Chain of Glucagon-like peptide 1 receptor (Homo sapiens) (P43220 whole entry, looked up): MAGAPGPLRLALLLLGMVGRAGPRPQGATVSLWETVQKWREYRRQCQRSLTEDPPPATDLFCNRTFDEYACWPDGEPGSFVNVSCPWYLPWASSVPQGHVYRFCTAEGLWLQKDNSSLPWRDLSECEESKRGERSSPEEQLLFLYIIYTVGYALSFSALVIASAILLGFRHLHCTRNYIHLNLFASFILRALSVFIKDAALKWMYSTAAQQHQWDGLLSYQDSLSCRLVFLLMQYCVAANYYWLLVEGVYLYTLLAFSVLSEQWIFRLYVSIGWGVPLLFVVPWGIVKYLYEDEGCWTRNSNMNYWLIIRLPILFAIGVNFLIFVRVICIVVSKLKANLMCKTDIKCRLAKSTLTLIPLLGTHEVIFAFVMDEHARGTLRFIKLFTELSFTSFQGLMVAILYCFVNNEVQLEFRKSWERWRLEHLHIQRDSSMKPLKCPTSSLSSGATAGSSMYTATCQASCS
Method in brief: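 HEK293 cells stably co-expressing a cAMP-responsive luciferase reporter and a hypersensitive GLP-1R were plated 12 h at 37 °C and exposed to compounds for 4-6 hr at 37 °C, 5% CO2. Luminescence was read 12 min after adding detection reagent.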

[9] = qHTS of Nrf2 Activators: LOPAC Validation (AID 624149)
Method in brief: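 Luminescence read-out of ARE-luciferase activation: AREc32_Fluc cells treated with compounds for 24 hr at 37 deg C, then lysed with Steady-Glo for 30 min at room temperature before reading.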

[10] = HTS Assay for Allosteric Antagonists of the Human D2 Dopamine Receptor: Hit Validation in HTRF (AID 624455); note: potency is the fitted concentration of half-maximal effect;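 note: stable D1 dopamine receptor cell line scored for blocking the D1 response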
Method in brief: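 First, antagonism was screened by calcium flux in a force-coupled, inducible Hek293 Trex D2 line challenged with EC80 dopamine. Hits then went into an HTRF assay in cells stably expressing D1, testing inhibition of the D1 response.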

[11] = Cytotoxicity counterscreen for NFkB agonists and antagonists (AID 624476);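 note: cells exposed to compound for 48 hours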
[12] = qHTS Assay for Identification of Small Molecule Agonists for NFkB Signaling Pathway. (AID 624478);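 note: compounds tested together with TNF alpha at its EC50 of 10 pM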
Method in brief: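 ME-180 cervical carcinoma, stable NFkB-RE beta-lactamase reporter; 1000 cells/well, overnight attachment; cpd + TNF alpha 10 pM final, 5 h 37 C; LiveBLAzer 2 h RT; FRET 460/530 nm, ex 405 nm.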

[13] = qHTS Assay for Identification of Small Molecule Antagonists for NFkB Signaling Pathway. (AID 624479; calls by dose curve;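 note: pathway stimulated with TNF alpha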)
[14] = Cell Proliferation Assay against the TMD8 Cell Line (AID 651645); details: TMD8 DLBCL cell line proliferation/viability; at 46.1 µM (top of the series);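 note: cells exposed to compound for 48 h before reading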
Method in brief: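 Luminescent ATP read-out (CellTiter-Glo, 15 min RT) after 48 h compound exposure of log-growing TMD8 cells at 37C; percent activity scaled between DMSO as 100% and 9.2 uM bortezomib final as 0%.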

[15] = Cell Proliferation Assay against the HBL1 Cell Line (AID 651646); details: HBL1 DLBCL cells; at 46.1 µM (top of the series);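 note: cells exposed to compound for 48 h before reading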
Method in brief: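 500 log-phase HBL1 cells per well in phenol red-free RPMI with 5% FBS were treated with compounds for 48 h at 37 °C, 5% CO2. Viability was read by CellTiter-Glo luminescence, normalized to DMSO (100%) and 9.2 uM bortezomib final (0%).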

COc1ccccc1N1CCNCC1
inactive: Potency [1] | Potency [2] | Potency [3] | Potency [4] | Potency [5] | Potency [6] | outcome [7] | outcome [8] | outcome [9] | Potency [10]

FC(F)(F)c1cccc(C2=CCN(CCc3ccc4ccccc4c3)CC2)c1
active: Potency [1] 1.58 µM
inactive: Potency [2] | Potency [3] | Potency [4]

CCOC(=O)C1(c2ccccc2)CCN(CCC(C#N)(c2ccccc2)c2ccccc2)CC1
active: Potency [1] 0.355 µM
inactive: Potency [2] | Potency [3]

O=c1oc2ccccc2c(O)c1C(CC(O)c1ccc(-c2ccc(Br)cc2)cc1)c1ccccc1 (configuration not stated)
inactive: Potency [1]

Clc1cccc(N2CCNCC2)c1
inactive: Potency [1] | Potency [2] | Potency [3] | Potency [4]

Cc1ccc(-c2nc3ccc(C)cn3c2CC(=O)N(C)C)cc1
inactive: Potency [1] | Potency [2] | Potency [3] | Potency [4] | Potency [5]

CO[C@]12CC[C@@]3(C[C@@H]1[C@](C)(O)C(C)(C)C)[C@@H]1Cc4ccc(O)c5c4[C@@]3(CCN1CC1CC1)[C@H]2O5
inactive: Potency [2]

c1ccc(C2CC2)c(OCC2=NCCN2)c1
inactive: Potency [1] | Potency [2] | Potency [3] | Potency [4] | Potency [6] | outcome [7] | outcome [8] | outcome [9] | Potency [10]

NCC(CC(=O)O)c1ccc(Cl)cc1 (configuration not stated)
inactive: Potency [1] | Potency [2] | Potency [3] | Potency [4] | Potency [6] | outcome [7] | outcome [8] | outcome [9] | Potency [10]

C[C@@H]1O[C@@H](O[C@H]2C[C@@H](O)[C@]3(CO)[C@H]4[C@H](O)C[C@]5(C)[C@@H](C6=CC(=O)OC6)CC[C@]5(O)[C@@H]4CC[C@]3(O)C2)[C@H](O)[C@H](O)[C@H]1O
inactive: Potency [1] | Potency [6] | outcome [7] | outcome [8] | outcome [9] | Potency [10]

NCCc1cc(O)c(O)cc1O
inactive: Potency [1] | Potency [3] | Potency [4] | Potency [5]

CC[C@@H](CO)NC(=O)[C@@H]1C=C2c3cccc4[nH]cc(c34)C[C@H]2N(C)C1
inactive: Potency [1] | Potency [2] | Potency [3] | Potency [5] | outcome [7] | outcome [8] | outcome [9]
active: Potency [10] 5.2 nM

CN1CCN(C2=Nc3cc(Cl)ccc3Nc3ccccc32)CC1
inactive: Potency [2]

O=C(O)c1ccc2[nH]cc(CCCCN3CC=C(c4ccccc4)CC3)c2c1
inactive: Potency [1] | Potency [2] | Potency [4]

Cn1c(CCCC(=O)O)nc2cc(N(CCCl)CCCl)ccc21
inactive: Potency [1] | Potency [2] | Potency [3] | Potency [11] | outcome [12] | Potency [13]
108%: viability, percent of control [15]
active: Potency [4] 1020 nM
95.4%: viability (% of control) [14]

CCC(COC(=O)c1cc(OC)c(OC)c(OC)c1)(c1ccccc1)N(C)C (configuration not stated)
inactive: Potency [2] | Potency [3] | Potency [4] | Potency [5]

CC(=O)Oc1ccccc1C(=O)Nc1ncc([N+](=O)[O-])s1
active: Potency [2] 721 nM
inactive: Potency [4]

c1ccc2c(c1)OCC(C1=NCCN1)O2 (configuration not stated)
inactive: Potency [1] | Potency [2] | Potency [6] | outcome [7] | outcome [8] | Potency [10]

CCCN1CCC[C@@H]2Cc3[nH]ncc3C[C@H]21
inactive: Potency [2] | Potency [3] | Potency [4] | Potency [6] | outcome [7] | outcome [8] | outcome [9]

N#CC(C#N)=Cc1ccc(O)c(O)c1
active: Potency [6] 355 nM
inactive: Potency [1] | Potency [2] | Potency [3] | outcome [7] | outcome [8] | outcome [9] | Potency [10]

Cc1ccc(S(=O)(=O)N[C@@H](CCCCN)C(=O)CCl)cc1
inactive: Potency [1] | Potency [2] | Potency [3] | Potency [4] | Potency [5] | outcome [7] | outcome [8] | outcome [9] | Potency [10]

NCC1(CC(=O)O)CCCCC1
inactive: Potency [1] | Potency [2] | Potency [3] | Potency [4] | Potency [6] | outcome [7] | outcome [8] | outcome [9] | Potency [10]

O=C1NCN(c2ccccc2)C12CCN(CC1COc3ccccc3O1)CC2 (configuration not stated)
inactive: Potency [2] | Potency [5] | Potency [6] | outcome [7] | outcome [8] | outcome [9] | Potency [10]
active: Potency [1] 6.31 µM and 7.94 µM

COc1ccc(C(=O)c2c(C)n(CCN3CCOCC3)c3ccccc23)cc1
inactive: Potency [1] | Potency [2] | Potency [5] | Potency [11] | outcome [12] | Potency [13]
18.8%: viability (% of control) [14]
50.4%: viability, percent of control [15]

Fc1ccc(C(OCCN2CCN(CCCc3ccccc3)CC2)c2ccc(F)cc2)cc1
active: Potency [3] 32200 nM | Potency [4] 28700 nM
inactive: Potency [2] | outcome [7] | outcome [8] | outcome [9] | Potency [10]
